Most compounds without a hit are left out; they make up all but 2.3% or so of the library.
Shn3 inh set2 = reduction of Shn3 3'UTR firefly luciferase signal, primary screen, Schnurri-3 inhibitor project, cell-based, Clone20 osteoblasts, set 2; AID 588674, 2011; 0.52% of 360,000 active; inhibition, % at 12.5 µM; Clone20 osteoblast Shn3 3'UTR firefly luciferase, 24 h;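 active = mean inhibition of at least 75% with every replicate also reaching 75%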
TRPM1 prom inh = inhibitors of MITF-dependent TRPM1 promoter reporter, primary screen, cell-based, SK-MEL-5, single point, luciferase; SK-MEL-5 TRPM1 promoter luciferase, 24 h; inhibition, % at 12.5 µM; 0.83% of 330,000 active; AID 488899, 2010;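 active = mean inhibition across replicates of 60% or more, whatever share of single replicates reaches that level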
LMP1 NFkB inh = EBV LMP1-driven NF-kappaB luciferase reporter inhibitors, primary screen, cell-based, luminescence, single point; inhibition, % at 12.5 µM; 0.69% of 350,000 active; AID 504558, 2011; LMP1-induced NF-kappaB luciferase reporter cells; in the data active = inhibition above about 41%
Gli-Sufu block = Gli-Sufu pathway antagonists, primary screen, luciferase luminescence, Sufu-KO-LIGHT cells, uHTS. AID 588413, 2011. inhibition, % at 5 µM. Sufu-KO-LIGHT fibroblasts, Gli luciferase reporter luminescence. 0.74% of 340,000 active;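 active = inhibition above about 55%, limit read from the data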
697 NFkB inh = inhibitors of PMA/ionomycin-induced NF-kB reporter, 697 cells, primary screen, B-cell NF-kB inhibitor project, cell-based, luminescence, uHTS; inhibition, % at 4 µM; 697 B-cell NF-kB luciferase reporter, 16 h; 0.33% of 330,000 active; AID 435022, 2010; in the data active = inhibition above about 35%
Jurkat NFkB inh = inhibitors of induced NF-kB luciferase reporter, primary screen, TCR NF-kB activation inhibitor project, cell-based, luminescence, uHTS; 0.53% of 330,000 active; inhibition, % at 4 µM; Jurkat, PMA/ionomycin-induced NF-kB luciferase reporter; in the data active = inhibition above about 50%
Each line names hits and unclear results; the compound was inactive in the other large screens.

COc1cc(SC#N)ccc1N=Cc1c(C)[nH]n(-c2ccc(C)c(C)c2)c1=O	Shn3 inh set2 inconclusive, TRPM1 prom inh 88
COc1ccccc1C(=O)Nc1ccc2c(c1)nc1n2CCSC1	none
C(=N\Nc1nc2ccccc2[nH]1)/c1cccc2cccnc12	LMP1 NFkB inh 71, Gli-Sufu block 67
CCCC1NC(=O)c2cccnc2-n2c1nc1ccccc1c2=O (configuration not stated)	none (no result: TRPM1 prom inh, Gli-Sufu block, 697 NFkB inh, Jurkat NFkB inh)
Cc1cccc(CSc2cccc3cccnc23)c1	Shn3 inh set2 96
COc1ccc(C2NC(=S)NC3=C2CCCC3=C2SCCS2)cc1 (configuration not stated)	TRPM1 prom inh 84
Cc1ccc(CS(=O)(=O)c2ncc(Cl)c(C(=O)Nc3ccc(OC(F)F)cc3)n2)cc1	Shn3 inh set2 94, TRPM1 prom inh 81, LMP1 NFkB inh inconclusive
CCn1c(NCc2ccc(N(C)C)cc2)nc2ccccc21	none
Cc1ccc(S(=O)(=O)N2CCCCC2)cc1NS(=O)(=O)c1ccccc1F	Shn3 inh set2 95
CCCC(=O)NCCCc1nc2ccccc2[nH]1	LMP1 NFkB inh 87
CC(C)NC(=O)C1(C)CCN1C(=O)c1ccccc1F (configuration not stated)	none (no result: TRPM1 prom inh, LMP1 NFkB inh, Gli-Sufu block, 697 NFkB inh, Jurkat NFkB inh)
CCCN(CC1CC1)c1nc(N)c(C#N)c(CC#N)c1C#N	none
Cc1[nH]c(C)c(S(=O)(=O)N2c3ccccc3CC2C)c1C(=O)N1CCCCC1 (configuration not stated)	none
NC(=O)c1ccccc1N/C=C/C(=O)c1cccs1	LMP1 NFkB inh 53
CN(C(=O)CSc1ncnc2sccc12)c1c(N)n(Cc2ccccc2)c(=O)[nH]c1=O	none (no result: Shn3 inh set2)
Cc1ccc(CCNC(=O)CCc2nc3ccccc3[nH]2)cc1	LMP1 NFkB inh 57
O=C(Nc1cccc(OC(F)(F)F)c1)[C@@H]1O[C@H](CO)[C@H](O)[C@H](O)[C@H]1O	none (no result: TRPM1 prom inh, LMP1 NFkB inh, Gli-Sufu block, 697 NFkB inh, Jurkat NFkB inh)
CCOC(=O)c1[nH]c2c(c1C)C(=O)CC(c1ccc(OCC)c(OC)c1)C2 (configuration not stated)	none
Nc1c(Cl)ncnc1N/N=C/c1ccccn1	Gli-Sufu block 77 (no result: Shn3 inh set2, TRPM1 prom inh, LMP1 NFkB inh, 697 NFkB inh, Jurkat NFkB inh)
CC(=O)Nc1ccc(NC(=O)c2nc(S(=O)(=O)Cc3ccccc3)ncc2Cl)cc1	Shn3 inh set2 95, TRPM1 prom inh 88
O=C(c1cc(COc2ccc3c(c2)CCCC3)on1)N1CCCC1	LMP1 NFkB inh 73 (no result: Gli-Sufu block)
CCOC(=O)c1ccc(NS(=O)C23CC4CC(CC(C4)C2)C3)cc1 (configuration not stated)	none
COc1c(Cl)cc(Cl)cc1C(=O)Nc1ccc(C(=O)O)cc1	none
COc1cc2nc(SCc3ccc(C(F)(F)F)cc3)n(Cc3cccs3)c(=N)c2cc1OC	none
COc1c(Cl)cc(Cl)cc1/C=C/C(=O)c1ccc(NC(=O)c2cccs2)cc1	TRPM1 prom inh 68
COc1c2ccoc2c(OCC=C(C)C)c2oc(=O)ccc12	none
CCOC(=O)C(=Cc1cc(=O)c(OC)co1)C(=O)OCC	TRPM1 prom inh 98 (no result: 697 NFkB inh, Jurkat NFkB inh)
CC(C(=O)N=Nc1c(O)[nH]c2ccccc12)n1cnc2ccccc2c1=O (configuration not stated)	LMP1 NFkB inh 61
O=[N+]([O-])c1ccc(/C=N/n2cnc3ccccc32)s1	Shn3 inh set2 90, TRPM1 prom inh 86
COc1ccc(CCNc2ccc(C(=O)O)cc2[N+](=O)[O-])cc1OC	none
CCOC(=O)c1ccc(NC(=O)N2CCc3ccccc3C2)cc1	none
N#Cc1ccc(C(=O)Nc2nc3ccccc3[nH]2)cc1	none
Cc1ccc(C)c(NC(=O)CN(C)C(=O)[C@@H](NC(=O)c2ccc(C(C)(C)C)cc2)C(C)C)c1	none
CCCN(CC1CC1)c1nc(C)nc(Nc2c(Cl)cc(Cl)cc2Cl)c1Cl	LMP1 NFkB inh 78
COc1cccc(/C=C/c2nc(S(=O)(=O)c3ccccc3)c(N3CCC(C(N)=O)CC3)o2)c1	none (no result: TRPM1 prom inh, Gli-Sufu block, 697 NFkB inh, Jurkat NFkB inh)
CCN(/C=N/c1sc2c(c1C#N)CC(C)(C)NC2(C)C)CC	none

Source: PubChem BioAssay (several laboratories)
